Source: PubChem
An excerpt weighted towards active compounds, which were near 3% of everything screened.
A1 inh: inhibitors of the anti-apoptotic protein A1, read as caspase activation | AID 2462 | 330,000 tested, 0.066% active | MEF A1-2A-BIM cells, Caspase-Glo 3/7 luminescence, 3 h; percent of clofoctol response, vehicle zero | caspase activation, % (no concentration beside the values);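 active = over half of replicate activation scores above 10%, or exactly half above 10 with the replicate mean above 10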
SUMO Mot1 rescue: blocks SUMOylation pathway, rescuing yeast Mot1-301 growth. S. cerevisiae Mot1-301 growth rescue, ATP luminescence, 38.5C; percent above DMSO median, 100 means doubled. 320,000 tested, 1% active. growth rescue, % at 18.8 µM;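 active = every valid replicate shows activation above 250% relative to neutral control wells; inactive = the rest, any valid replicate at or below 250%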;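 also: OY570 slx delta 5 strain wells were the positive control but not used for scaling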
NALP1 inh: inhibitors of NALP1 inflammasome in yeast; S. cerevisiae NALP1/ASC/caspase-1 growth, X-gal OD620, 72 h; inhibition, % at 10 µM; 280,000 tested, 0.61% active; in the data active = inhibition mostly above about 24%, no sharp cut-off; inactive = mostly below about 32%
NLRP3 yeast inh: blocks the NALP3 inflammasome reconstituted in yeast; 330,000 tested, 0.39% active; inhibition, % at 10 µM; Yeast reconstituted NLRP3/ASC/caspase-1, beta-gal luminescence, 24 h;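 active = inhibition of 50% or more; inactive = inhibition below 50%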;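 also: plate controls were induced DMSO wells for no effect and uninduced yeast grown without galactose for full effect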
CHT block: human CHT choline transport inhibition | Q9GZV3 | CHT-expressing cells, membrane potential dye, choline response; active compounds read low | 310,000 tested, 0.86% active | AID 488975 | B-score at 10 µM;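 active = B-score over 3 SD under the library average, and starting fluorescence ratio not unusually high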;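 also: choline stimulus applied at its EC90 after an EC20 pre-addition; B-score computed on integrated fluorescence ratio after choline addition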
Target sequence (Q9GZV3 whole entry, looked up): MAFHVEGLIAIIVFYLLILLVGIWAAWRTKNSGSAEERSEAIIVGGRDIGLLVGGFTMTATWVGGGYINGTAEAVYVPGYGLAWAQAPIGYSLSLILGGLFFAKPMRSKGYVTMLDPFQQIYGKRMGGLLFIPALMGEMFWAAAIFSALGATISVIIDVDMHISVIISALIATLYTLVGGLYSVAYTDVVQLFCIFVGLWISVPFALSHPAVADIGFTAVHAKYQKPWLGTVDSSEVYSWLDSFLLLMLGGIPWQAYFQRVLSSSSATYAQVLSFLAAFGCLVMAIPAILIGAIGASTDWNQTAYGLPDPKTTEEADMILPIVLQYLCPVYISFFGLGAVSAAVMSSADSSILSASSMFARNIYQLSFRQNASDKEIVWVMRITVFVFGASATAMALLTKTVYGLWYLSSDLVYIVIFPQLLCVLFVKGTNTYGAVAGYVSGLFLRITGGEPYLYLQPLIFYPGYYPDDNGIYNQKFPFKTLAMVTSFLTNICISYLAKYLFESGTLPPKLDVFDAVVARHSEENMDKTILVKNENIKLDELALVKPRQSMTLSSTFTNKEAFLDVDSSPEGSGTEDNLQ
CHT PAM: allosterically activates the human high affinity choline transporter; CHT-expressing cells, membrane potential dye, choline EC20; active compounds read high; LV-AA mutant CHT in HEK293 cells; B-score at 10 µM; 310,000 tested, 0.49% active;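 active = initial fluorescence not abnormally high and integrated response B-score, plate-corrected, over 3 SD above library mean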
CHT inh conf: human CHT inhibition, confirmatory screen; shares compounds with CHT block; CHT activity remaining % of control (active compounds read low), % at 10 µM; CHT-expressing cells, choline membrane potential dye; LV-to-AA substituted CHT, HEK293 cells; 2,400 tested, 70% active;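 active = choline transporter activity left, mean of duplicates at 10 µM, below buffer-only control mean minus 3 SD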;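 also: depolarization triggered by choline at its EC90 following an EC20 pre-addition; 0% = hemicholinium-3 full block and 100% = buffer-only control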
HEK293 MPD ctr: counter-screen for CHT inhibitors: effect in parental HEK293 cells | shares compounds with CHT block | 2,400 tested, 4% active | AID 493222 | membrane potential dye, choline response; active = decrease or increase beyond buffer ±3SD | membrane potential ratio readout (active if shifted either direction beyond buffer ±3SD; no single direction) at 10 µM;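 also: parental cells lack the transporter so any hit is non-specific; ratio is peak minus trough fluorescence over baseline after EC90 choline challenge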
Numbers without * were called inactive; i = inactive; / = no result given.

SMILES	A1 inh	SUMO Mot1 rescue	NALP1 inh	NLRP3 yeast inh	CHT block	CHT PAM	CHT inh conf	HEK293 MPD ctr
COC(=O)Cn1c(CN2CCN(c3ccc(F)cc3)CC2)nc2c1c(=O)n(C)c(=O)n2C	/	0	7	-1	-11*	i	-12%*	i
COc1cc(C(=O)Nc2cc3c4c(c2)CC(=O)N4CCC3)cc(OC)c1OC	0	-7	/	-5	i	i	/	/
Cc1ccc(-c2nc3ncccc3o2)cc1NC(=O)c1cccnc1	0	5	5	15	i	i	/	/
Cc1nc2cc(-c3ccc(Br)cc3)[nH]n2c(=O)c1Cl	-7	-15	5	4	i	i	/	/
CC(C)NS(=O)(=O)c1ccc(CCC(=O)N2CCc3ccccc3C2)cc1	0	-14	-2	-7	-5.1*	i	46%*	i
Cc1ccccc1NC(=O)c1ccc2c(O)c(S(=O)(=O)c3ccccc3)c(=O)[nH]c2c1	2	6	2	-6	i	i	/	/
COc1ccc(C(=O)c2c3ccccc3[n+]([O-])n2CCCN)cc1	0	15	/	34	i	i	/	/
CC(Oc1ccc(Cl)cc1Cl)C(=O)Nc1ccc(S(=O)(=O)Nc2cnc3ccccc3n2)cc1 (configuration not stated)	0	2	25	10	-9.9*	i	46%*	i
COc1ccccc1/C=C1\SC(=O)N(CC(=O)NCCCn2ccnc2)C1=O	0	-15	4	-6	-7.1*	i	69%*	i
CN1c2ccccc2C(O)=C(C(=S)Nc2ccc(F)c(Cl)c2)S1(=O)=O	-2	-14	31	9	-6.4*	i	48%*	i
CCOC(=O)c1ccc(CC(=O)c2ccc(O)cc2O)o1	-1	/	-5	14	-6*	i	68%*	i
COc1cccc(/C=N/NC(=O)c2ccccc2)c1OS(=O)(=O)c1ccccc1	1	2	15	0	i	i	/	/
O=C(c1ccco1)N1CCN(C(c2cccs2)c2nnnn2C2CCCC2)CC1 (configuration not stated)	0	5	37	3	-7.8*	i	i	i
Cn1c(=O)c(=O)n(C)c2cc(S(=O)(=O)N3CCCC3C(=O)NCc3cccnc3)ccc21 (configuration not stated)	0	15	1	-16	i	i	/	/
Cc1ccc(OCCOC(=O)c2c(-c3ccccc3)noc2C)cc1	0	3	23	20	-5*	i	i	i
C[C@@]12C(=O)Nc3cc(F)ccc3C(=O)N1[C@H]1c3cc(Br)ccc3OC[C@@H]1[C@@H]2c1ccccc1	0	302	/	10	/	/	/	/
Cc1ccc(CSc2ccc(-c3ccco3)nn2)cc1	-6	-1	45	10	i	i	/	/
CC(C)Cc1csc(NC(=O)c2ccc(Br)cc2)c1C(=O)O	-6	-22	-4	-3	-10*	i	61%*	i
COc1ccc(-c2nc(C#N)c(N3CCCCC3)o2)cc1	0	9	32	32	i	i	/	/
Cc1cccc(C)c1-n1cccc1/C=C1/C(=N)N2C(=NC1=O)SN=C2S(C)(=O)=O	1	7	8	2	-5.5*	i	50%*	i
CCOC(=O)[C@@H]1[C@H]2COc3ccccc3[C@@H]2N2C(=O)N(c3ccc(OC)cc3)C(=O)[C@]12C	0	-11	/	23	i	i	/	/
CCN(CC)CCNc1oc(-c2ccccc2)nc1S(=O)(=O)c1ccccc1	0	1	/	8	/	/	/	/
Cc1nc2cc(C(=O)N3c4ccccc4CC3C)ccc2s1 (configuration not stated)	0	180	0	-5	-5.3*	i	56%*	i
